Screens from PubChem.
BRCA1 expr act: increases BRCA1 expression | MCF7-BRCA1-FFLuc reporter, luminescence, 48 h; response scale: scaled: vehicle 0%, 10 µM genistein 100% | Potency, µM (titrated, usually from 46.1 µM), for inactives: at the highest dose activation, hits mostly activators | actives 1.1% (n = 380,000) | AID 624202; further: potency means the concentration at half of the fitted maximal effect; nearly all actives have a fitted effect of over 80% in size
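Reporter cells (MCF7, BRCA1 promoter-firefly luciferase) received library compounds across a concentration series for 48 h. End-point luminescence was measured and concentration-effect curves derived after normalization.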
Nrf2 activator: activates Nrf2 signaling; AREc32 ARE-luciferase reporter (MCF7-derived line), luminescence, 24 h; Potency, µM (titrated, usually from 46.1 µM), for inactives: at the top dose activation, most hits filed as activators; actives 0.31% (n = 410,000); further: potency means the concentration at half of the fitted maximal effect; % of control where 0% means no effect; nearly all actives have a fitted effect of over 65% in size
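AREc32_Fluc, 1000 cells/well, OPTI-MEM + 5% FBS, o/n 37 deg C 5% CO2; 23 nL cpd by pin tool, 24 hr; Steady-Glo 30 min RT, luminescence.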
Integrin act MD: activators of alpha7 integrin expression for muscular dystrophy; AID 624291; actives 0.064% (n = 350,000); alpha7betagal myoblasts, beta-gal FDG fluorescence, 48 h; Potency, µM (top dose mostly 38.3 µM), for the others: at the top dose activation, hits mostly activators;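 further: potency means the concentration at half of the fitted maximal effect; 100% = response of the positive control SU9516; nearly all actives have a fitted effect of over 60% in size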
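Alpha7betagal+/- myoblasts (passage 13) were plated 16-24 hr, then exposed to compounds (1:260 dilution of DMSO stock) for 48 hours at 37C. After MPER lysis, β-galactosidase reporter activity was read as FDG fluorescence (ex 480/em 540) after 30 minutes.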
Chronic BCR inh: chronic active BCR signaling inhibition. AID 493014. actives 0.05% (n = 340,000). Potency, µM (highest dose often 46.1 µM), inactives show top-dose activity change, negative = inhibition, usual class: inhibitors. ABC-DLBCL IkBa-CBG/CBR reporter, luminescence ratio, 4 h; active means well fitted inhibition curve with a large enough effect in the signal ratio, with a control signal flat, not every such curve was filed as active; inconclusive means small, poorly fitted or top-dose-only effect, or effect the other way, or a change in a side signal; the % refers to the signal ratio;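 further: potency means the concentration at half of the fitted maximal effect; plate controls were basal doxycycline-induced cells for no effect and cells given 10 µM MG132 for full effect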
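Cell line TMD8 (human ABC DLBCL), stably expressing tet-inducible CBG68-IkBa fusion and CBR; IMDM/0.5% FBS; cpd up to 46 uM; dox induction, 4 h, 37C/5% CO2; dual luminescence; green/red ratio; MG132 control.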
IL-2 act: activators of IL-2 | IL-2 activation reporter assay, cell-based qHTS; stimulated with anti-CD3/CD4/CD28 beads; in transgenic mouse T cells | activation, % (series mostly up to about 46 µM) | actives 0.065% (n = 360,000) | AID 652025; in the data active means activation above about 50%; inconclusive means mostly about 30% to 49%; further: 0% is about no effect
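Unstimulated transgenic mouse T cells preincubated 60 min with compound, then stimulated with anti-CD3/anti-CD4-coated beads plus anti-CD28 for 18 h at 37 degrees C. IL-2 response read as EGFP and DsRed fluorescence by plate cytometry.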
N370S GC: inhibits or activates N370S mutant glucocerebrosidase; actives 0.092% (n = 330,000); N370S GC spleen homogenate, 4MU-glucoside fluorescence; Potency, µM (titrated, usually from 59.4 µM), without a hit: top-dose activity change, negative = inhibition, hits mostly inhibitors;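 further: potency means the concentration at half of the fitted maximal effect; 0% = full enzyme activity and -100% = no enzyme basal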
The depositor's hits bear a star; ? = inconclusive; . = no result given. This is a sample that favours compounds with a hit; in the whole collection about 1.4% have one here. Unless noted, the call rests on the fitted dose curve; in most records, active means well fitted curve in the direction sought with a large enough effect; inconclusive means small, poorly fitted or top-dose-only effect, or another doubt; inactive means no such curve, though single readings can be large; an effect the other way counts as inactive or inconclusive.

SMILES | BRCA1 expr act | Nrf2 activator | Integrin act MD | Chronic BCR inh | IL-2 act | N370S GC
Oc1ccc(-c2nccc(-c3cccs3)n2)cc1 | 44% | 10µM* | 7% | -26% | 1 | -10%
CCOc1ncccc1C(=O)Nc1cc(S(=O)(=O)N(CC)CC)ccc1N1CCOCC1 | -30% | 0% | -9% | 1% | -1 | .
COCCN(C(=O)c1ccccc1F)c1nc(-c2ccc(OC)cc2)cs1 | 5% | 1% | 28% | -8% | 0 | 16%
Cc1ccc(/C=C2/NC(=O)N(c3ccccc3)C2=O)o1 | 7.9µM* | 19% | 18% | ? | -3 | 5%
COc1ccc2nc3oc(C(=O)N4CC(C)CC(C)C4)cc3cc2c1 (centres undefined) | 65% | 0% | -28% | 11% | -4 | ?
Nc1nc(NCc2cccc(Cl)c2)c2[nH]cnc2n1 | -10% | . | . | . | . | .
C/C(=N\NC(=O)c1ccccc1)c1ccccc1Br | 11µM* | 5% | 30% | ? | 4 | 2%
CC(=O)c1cnc2c(-c3ccc(Cl)cc3)cnn2c1C | 3.5µM* | 3% | 20% | ? | 0 | 11%
CCC(C)n1c(SCc2ccccc2)nc2ccsc2c1=O (centres undefined) | -57% | 2% | -10% | ? | -5 | 29%
CSc1nnc(N2C(=O)C(O)=C(C(=O)c3ccco3)C2c2ccccc2F)s1 (centres undefined) | 52% | 14µM* | -24% | 5% | 3 | -17%
O=S(=O)(Nc1cccc2cccnc12)c1ccc(Br)cc1 | . | . | . | . | . | 6%
CC(=O)NC1CCCC1C#N (centres undefined) | 5% | . | . | . | . | .
CC(C)c1ccc(C(C)NCCS(=O)(=O)c2ccc(Cl)cc2)cc1 (centres undefined) | -18% | 9% | -13% | ? | -1 | ?
c1ccc(-c2ccc(-n3ccnc3)cc2)cc1 | 10µM* | 4% | 23% | ? | 1 | -7%
CC(C)C[C@@H](CSc1ccc(Br)cc1)N1CCN(C)CCC1=O | 10µM* | 4% | 1% | 1% | -1 | -15%
Cc1cc(NC(=O)c2cc(C(C)C)on2)no1 | 11µM* | 0% | 6% | ? | 0 | 4%
CSc1cccc(NC(N)=O)c1 | 4% | 4% | -21% | 6% | 0 | -6%
COc1ccc(Nc2cnn(-c3nc4ccccc4s3)c(=O)c2Cl)cc1 | -45% | 10µM* | -59% | 5% | -6 | 3%
COc1cccc(NC(=O)c2oc3ccccc3c2NC(=O)COc2ccccc2C)c1 | -11% | -1% | . | . | . | .
CCN(CC)c1ccc(NC2CC(=O)N(CCc3ccc(OC)cc3)C2=O)cc1 (centres undefined) | -23% | 0% | -11% | 1% | 125* | -6%
O=C(/C=C/c1ccccc1[N+](=O)[O-])N1CCc2ccccc2C1 | 13% | 8.9µM* | 0% | -13% | -2 | 6%
O=C(NCc1ccccc1)c1ccc(-c2ccccc2F)o1 | 11µM* | 2% | 9% | ? | -3 | 15%
CCCCSc1nnc(-c2c[nH]c3ccccc23)n1C | ? | 2% | 22% | 7% | -1 | 0%
O=C(Nc1ccccc1)C(Cl)C(=O)c1ccccc1 (centres undefined) | 30% | 14µM* | 0% | ? | -1 | 2%
COC(=O)C(Cc1ccc(OC(=O)c2ccc(C(F)(F)F)cc2)cc1)N1Cc2ccccc2C1=O (centres undefined) | 11µM* | 5% | -44% | 2% | -3 | 13%
SMILES | BRCA1 expr act | Nrf2 activator | Integrin act MD | Chronic BCR inh | IL-2 act | N370S GC
COC(=O)c1ccc(COC(=O)CCC(=O)c2cccs2)cc1 | 10µM* | 4% | 8% | ? | -4 | -19%
CC(=O)c1cccc(NC(=O)C2Cc3c(-c4cccc(F)c4)ccnc3O2)c1 (centres undefined) | -17% | 2% | . | . | -1 | .
COc1cccc2nccc(/C=C/c3ccc(N(C)C)cc3)c12 | -27% | . | . | . | . | .
CN(C)c1ccc(NC(=O)COC(=O)c2cc(=O)c3ccccc3o2)cc1 | 2% | 0% | -14% | 1% | 17 | -2%
COc1cccc(-c2ccc(SCc3ccccn3)nn2)c1 | 5µM* | 2% | 3% | 0% | 0 | -15%
S=C(NCc1ccccn1)NN=Cc1ccccn1 | -78% | -1% | -32% | . | 0 | .
COc1cc2cnc(-c3ccsc3)cc2cc1OC | -41% | 4.5µM* | -20% | ? | 0 | .
O=C(CSc1nccc(-c2cccs2)n1)Nc1cccc(Cl)c1Cl | -67% | 2.2µM* | -12% | 10% | 1 | 18%
COc1ccc2c(c1)c(/C=N/Nc1nc3ccccc3[nH]1)c(C)n2C | -73% | -2% | -58% | 16µM* | -5 | ?
Cc1ccsc1C(=O)N1CCC1(C)C(=O)NS(=O)(=O)c1cccc(F)c1 (centres undefined) | 2% | 0% | . | . | 2 | .
Oc1ccc(Br)cc1C=Nc1cccn2cc(-c3ccccc3)nc12 | 6.3µM* | 5% | 28% | ? | 3 | 4.5µM*
COc1ccc(C[C@](C)(N)C(=O)O)cc1OC | 4% | 10% | . | 23µM* | 0 | -2%
COc1ccc(-c2cn3c(n2)sc2cc(C(=O)NC4CCCc5ccccc54)ccc23)cc1 (centres undefined) | . | 3% | . | . | . | .
CC(=O)NCCc1nc2cc(NC(=O)c3cccc([N+](=O)[O-])c3)ccc2n1C | 5.6µM* | 0% | -13% | -2% | -2 | 0%
N#C/C(=C\c1ccc(N2CCOCC2)o1)C(=O)Nc1ccc(O)cc1 | 49% | 2% | ? | ? | 5 | -18%
CCOc1ccc(NC(=O)c2oc3ccccc3c2NC(=O)C(C)(C)C)cc1 | 11% | 0% | . | . | . | .
COc1ccc2nc(NC(=O)C3CCN(C(=O)c4ccco4)CC3)sc2c1 | 13µM* | 3% | -17% | -12% | -2 | -2%
CC(C)(C)Cc1nc(-c2ccccn2)no1 | 10µM* | -1% | 3% | ? | -3 | -9%
O=C(NCCc1c[nH]c2ccccc12)c1ccc(F)cc1F | 4µM* | 2% | 23% | ? | 1 | -17%
COC(=O)C1CCN(S(=O)(=O)Cc2ccccc2Cl)CC1 | -5% | -1% | 21% | 2% | 1 | 3%
Cc1ccc(NC(=O)Nc2ccc3c(c2)OCO3)c(OC(F)F)c1 | 2.5µM* | 4% | 44% | -2% | -1 | 8%
Cc1ccc(C)c(NC(=O)c2ccccn2)c1 | 50% | 3% | 2% | ? | -2 | 4%
COc1cccc(-c2nccc(NCc3cccs3)n2)c1 | . | . | . | . | . | 4µM*
